The source made the active and inactive calls. How the source made its calls: active means hit-call score of the fitted dose curve at least 0.9, where 1 is the maximum; inactive means score below 0.9.

This assay in a line: ATG_BRE_CIS: Attagene CIS-FACTORIAL HepG2 Assay for human Bone Morphogenetic Protein (BMP) Response Element (BRE) (AID 2282933). The following applies: HepG2 BMP response element reporter, Attagene transcription factor profiling; actives raise or lower the signal. The method, then:
ATG_CIS is a cell-based, multiplexed-readout assay that uses HepG2, a human liver cell line, with measurements taken at 24 hours after chemical dosing in a 24-well plate.ATG_BRE_CIS is one of 52 assay component(s) measured or calculated from the ATG_CIS assay. It is designed to make measurements of mRNA induction, a form of inducible reporter, as detected with fluorescence intensity signals by Reverse transcription polymerase chain reaction (RT-PCR) and Capillary electrophoresis technology.Data from the assay component ATG_BRE_CIS was analyzed into 1 assay endpoint. This assay endpoint, ATG_BRE_CIS, was analyzed with bidirectional fitting relative to DMSO as the negative control and baseline of activity. Using a type of inducible reporter, measures of mRNA for gain or loss-of-signal activity can be used to understand the reporter gene at the transcription factor-level as they relate to the gene SMAD1. Furthermore, this assay endpoint can be referred to as a primary readout, because this assay has produced multiple assay endpoints where this one serves a reporter gene function. To generalize the intended target to other relatable targets, this assay endpoint is annotated to the dna binding intended target family, where the subfamily is Smad protein.
Human liver HepG2 cells are transiently transfected with multiple reporter transcription units (MRTUs) in 6-well plates using FuGene 6 reagent (Roche; 3 ml FuGene/1 mg DNA). The MRTU constructs are regulated by a cis-regulating element (promoter). […] A major difference between the CIS and TRANS system is that in CIS activities of endogenous TFs are measured, whereas the TRANS assay evaluates changes in activities of exogenous, chimeric NR-Gal4 proteins. […] At the end of 24 hour incubation, total RNA was isolated using TriZol reagent (Invitrogen). The isolated RNA is then reverse-transcribed using oligo(dT) primer and Mo-MLV reverse transcriptase (Invitrogen) with DNAse I (Ambion) treatment for 30 min. The one-tenth of the produced cDNA was amplified by PCR using Taq DNA polymerase (Invitrogen) and two reporter sequence-specific primers. The PCR products were fluorescently labeled by primer extension with 6-arboxyfluorescein (6-FAM) 5'-labeled reporter sequence-specific primer (2 min at 95 C, 20 s at 68 C and 10 min at 72 C) and these products were digested with 5U of HpaI (New England Biolabs) for 2h at 37 C. The fragments were purified using Qiaquick PCR columns (Qiagen), analyzed on an ABI 3130xL genetic analyzer (Applied Biosystems) with peak positions identified by using a set of X-rhodamine (ROX)-labeled MapMarker1000 molecular weight standards (BioVentures). The raw capillary electrophoresis data was processed using Attagraph software (Attagene).
`NCCNCCN`: the compound was called inactive.
On the same count and under the same terms, in the case of `CC1(CO)CN(c2ccccc2)NC1=O` (stereo not given) it was “inactive”; in that of `O=[N+]([O-])c1cc(C(F)(F)F)ccc1Cl`, “inactive”; in that of `CC[C@]12CCCN3CCc4c(n(c5ccccc45)[C@@](O)(C(=O)OC)C1)[C@@H]32`, “inactive”.
Same read-out and setting: in the case of `CCc1c(C)cc(N)c(CC)c1N` it was “inactive”.
Same read-out and setting: then `CCCCOCCOCCSC#N`, with “inactive”; and `Cc1ccc(Nc2ccc(O)c3c2C(=O)c2ccccc2C3=O)cc1`, with “inactive”.
As to `COc1c(Cl)c(Cl)c(Cl)c(Cl)c1Cl`, the result was inactive.
Consider `CCCc1c(OCCCOc2ccc(OCC(=O)O)cc2)ccc(C(C)=O)c1O`, for which the AC50 is 137 µM (active).
For the compound `CC[Si](OC(C)=O)(OC(C)=O)OC(C)=O`, the compound was called inactive.
Take `CCCCCCCCCCCCCCCC(=O)O`: the compound was called inactive.
As to `O=C(O)C[C@H](O)C[C@H](O)/C=C/c1c(C2CC2)nc2ccccc2c1-c1ccc(F)cc1`, the compound was called inactive.
On to `O=C(O)c1cn(-c2ccc(F)cc2)c2cc(N3CCNCC3)c(F)cc2c1=O`, for which the call was inactive.
On the same count and under the same terms, then `CCC(C)(O)CCC=C(C)C` (stereo not given), with “inactive”; and `CCCCNC(=O)NS(=O)(=O)c1ccc(C)cc1`, with “inactive”; and `C=CCOc1nc(OCC=C)nc(OCC=C)n1`, with “inactive”.
`C=CC(=O)OCC(O)COc1ccccc1` (stereo not given): the AC50 is 82.8 µM (active).
On to `CCCCCCCCCCCCCC(=O)O`, for which the outcome was inactive.
On the same count and under the same terms, then `COc1cc(C=O)ccc1OC(=O)C(C)C`, with “inactive”.
For `COc1ccc(O)cc1`, the outcome was inactive.
Regarding `CCCCCCCCC=O`, the call was inactive.
As for `O=C(O)CN(CCN(CC(=O)O)CC(=O)O)CCN(CC(=O)O)CC(=O)O`, the outcome was inactive.
With `CCCCCCCCCCCCN(CCCCCCCCCCCC)CCCCCCCCCCCC`, the compound was classed as inactive.
Turning to `O=C(O)CCCCCCCCCCC(=O)O`, the outcome was inactive.
For the compound `COC(=O)C1=C(C)NC(C)=C(C(=O)OCCN(C)Cc2ccccc2)C1c1cccc([N+](=O)[O-])c1` (stereo not given), the AC50 was 17.9 µM (active).
In the case of `COc1cc2ncnc(Nc3cccc(Cl)c3)c2cc1OC`, the result was inactive.
On the same count and under the same terms, then `CCC(=O)OCCC(C)CCC=C(C)C` (stereo not given), with “inactive”.
With `Nc1ccc(S(N)(=O)=O)cc1`, the result was inactive.
Consider `OCCOCCOCCOCCO`, for which the outcome was inactive.
Take `CC(C)(Oc1ccc(CCNC(=O)c2ccc(Cl)cc2)cc1)C(=O)O`: the call was inactive.
For the compound `CC(CCO)CCc1ccccc1` (stereo not given), the compound was classed as inactive.
Consider `CCCC/C=C\CCCCCCCCCC=O`, for which the outcome was inactive.
`CCC(C)CCCC(C)(C)O` (stereo not given): the call was inactive.
For `BrC1CCC(Br)C(Br)CCC(Br)C(Br)CCC1Br` (stereo not given), the compound was classed as inactive.
On the same count and under the same terms, then `CCCOCC(C)O` (stereo not given), with “inactive”.
Turning to `CCC(=O)/C=C/C1C(C)=CCCC1(C)C` (stereo not given), the compound was classed as inactive.
The same measure, in the same setting: then `C=CC(=O)OCCOCCOCC`, with “inactive”; and `O=C(OCc1ccccc1)C(=O)OCc1ccccc1`, with “inactive”.
On the same count and under the same terms, in the case of `Fc1c(F)c(F)c(Br)c(F)c1F` it was “inactive”; in that of `c1cc(C(c2ccc(OCC3CO3)cc2)c2ccc(OCC3CO3)cc2)ccc1OCC1CO1` (stereo not given), “inactive”.

In general, AC50 refers to the concentration at which the activity in the assay is half-maximal.

(Values after PubChem BioAssay (EPA / NIEHS).)
